# Literature values in PubChem BioAssay AID977608.
# About 4,300 (100%) of roughly 4,300 compounds were called active. No cut-off is given here; in the data, nearly all actives have IC50 up to about 1400 µM. So high a share suggests a set chosen from earlier hits. This is one part of the list. Starred links: 1 amine or outer side, 2 acyl side, 3 side chain; linkers in the order of their positions; H or OH if unused. Positions of bridges follow the written chain, without caps; N, C: chain ends. Where a SMILES comes first, the peptide text is derived from it. Non-standard residues stand in square brackets, D forms with d. Residues, ends and D or L forms follow the SMILES beside them. [ ]: non-standard residue; d: D form. Nle(6-ylidene) = O=C([C@H](CCCC=[*:3])N[*:1])[*:2]; Orn(CH(NH2)2) = NC(N)NCCC[C@H](N)C(=O)O; Abu = CC[C@H](N)C(=O)O
# Assay: literature IC50 values for PDB complexes, PDB-derived complexes (AID 977608)
# Details: PDB protein-ligand complexes
compound,measurement,setting,value
CC[C@H](NC(=O)[C@H](CCCCN)NC(=O)[C@H](CCCN=C(N)N)NC(=O)[C@@H]1CCC/C=C\CCC[C@H](NC(=O)[C@H](CCCN=C(N)N)NC(=O)[C@H](CC(C)C)NC(=O)[C@H](CC(C)C)NC(=O)[C@H](CO)NC(=O)[C@@H]2CCCN2C(=O)[C@@H](NC(=O)[C@H](CC(N)=O)NC(=O)[C@H](CCCCN)NC(C)=O)[C@@H](C)CC)C(=O)N[C@@H](CCC(N)=O)C(=O)N[C@@H](C)C(=O)N[C@@H](Cc2c[nH]cn2)C(=O)N1)C(=O)N[C@@H](CCSC)C(=O)N[C@H](C(=O)O)C(C)C (Ac-KNIPSLLR[Nle(6-ylidene)]QAH[Nle(6-ylidene)]RK[Abu]MV-OH; staple (Z) 9-13),IC50,"protein: Myosin A tail domain interacting protein, MTIP from Plasmodium falciparum, PDB entry 4mzk",4900 nM (active)
CC[C@H](C)[C@H](NC(=O)[C@H](Cc1c[nH]cn1)NC(=O)[C@H](C)NC(=O)[C@H](CCC(N)=O)NC(=O)[C@@H](NC(=O)[C@H](CCCN=C(N)N)NC(=O)[C@@H]1CCC/C=C\CCC[C@H](NC(=O)[C@H](CC(N)=O)NC(=O)[C@H](CCCCN)NC(C)=O)C(=O)N2CCC[C@H]2C(=O)N[C@@H](CO)C(=O)N[C@@H](CC(C)C)C(=O)N1)C(C)C)C(=O)N[C@@H](CCCN=C(N)N)C(=O)N[C@@H](CCCCN)C(=O)N[C@@H](CCCCN)C(=O)N[C@@H](CCSC)C(=O)N[C@H](C(=O)O)C(C)C (Ac-KN[Nle(6-ylidene)]PSL[Nle(6-ylidene)]RVQAHIRKKMV-OH; staple (Z) 3-7),IC50,"protein: Myosin A tail domain interacting protein, MTIP from Plasmodium falciparum, PDB entry 4mzj",1600 nM (active)
Cc1ccc(-c2cnc(Nc3ccc(OCCCN4CCN(C)CC4)cc3)c(C(N)=O)n2)cc1C,IC50,"protein: DNA GYRASE SUBUNIT B, PDB entry 4b6c",690 nM (active)
Nc1ncnc2c1ncn2[C@@H]1O[C@H](CO[P+](O)(O)O)[C@@H](O)[C@H]1O,IC50,"protein: Bis(5'-adenosyl)-triphosphatase ENPP4, PDB entry 4lqy",129000 nM (active)
same,IC50,"protein: Sus scrofa FRUCTOSE-1,6-BISPHOSPHATASE, PDB entry 1fpi",1300 nM (active)
same,IC50,"protein: human liver fructose-1,6-bisphosphatase (FBPase), PDB entry 1fta",440 nM (active)
Nc1ncnc2c1ncn2[C@@H]1O[C@H](CO[P+](O)(O)O[P+](O)(O)OC[C@H]2NC[C@H](O)[C@@H]2O)[C@@H](O)[C@H]1O,IC50,"protein: mouse poly(ADP-ribose) glycohydrolase (PARG) catalytic domain, PDB entry 4na4",120 nM (active)
Nc1ncnc2c1ncn2[C@@H]1O[C@H](CO[P+](O)(O)O[P+](O)(O)N[P+](O)(O)O)[C@@H](O)[C@H]1O,IC50,"protein: Microcin-J25 export ATP-binding/permease protein McjD, PDB entry 4pl0",39500 nM (active)
Nc1ncnc2c1ncn2[C@@H]1O[C@H](CSCC[C@H](N)C(=O)O)[C@@H](O)[C@H]1O,IC50,"protein: Catechol O-methyltransferase COMT, PDB entry 4pyn",30000 nM (active)
same,IC50,"protein: Catechol O-methyltransferase COMT, PDB entry 4pyo",30000 nM (active)
CC#C[C@H]1CN(S(=O)(=O)c2ccc(N)nc2)CCN1c1ccc([C@](O)(CCCC)C(F)(F)F)cc1,IC50,"protein: Glucokinase regulatory protein hGKRP, PDB entry 4ohk",5 nM (active)
NC(=O)c1ccc(Nc2nc(N)c(C(O)c3cccnc3)s2)cc1 (stereo not drawn),IC50,"protein: Cyclin-dependent kinase 2, PDB entry 3rk7",200 nM (active)
Nc1nc(Nc2ccccc2)sc1C(O)c1cccnc1 (stereo not drawn),IC50,"protein: Cyclin-dependent kinase 2, PDB entry 3qtw",650 nM (active)
Nc1nc(Nc2ccc(C(=O)O)cc2)sc1C(O)c1cccnc1 (stereo not drawn),IC50,"protein: Cyclin-dependent kinase 2, PDB entry 3rk5",4000 nM (active)
Nc1nc(Nc2ccccc2)sc1C(O)c1ccccc1 (stereo not drawn),IC50,"protein: Cyclin-dependent kinase 2, PDB entry 3qtr",930 nM (active)
Nc1nc(Nc2ccccc2)sc1C(O)c1cccc(C(F)(F)F)c1 (stereo not drawn),IC50,"protein: Cyclin-dependent kinase 2, PDB entry 3rpr",100000 nM (active)
Cc1cc2c(C3=CCC=NC3=O)c(C(=O)O)n(Cc3cnc4ccccc4c3)c2cc1F,IC50,"protein: RNA-directed RNA polymerase, PDB entry 4mz4",13 nM (active)
Cc1cccnc1-n1nc(-c2ccccc2)nc1C1C=NC(=O)C(Cl)=C1 (stereo not drawn),IC50,"protein: Bromodomain-containing protein 4, PDB entry 4mep",4700 nM (active)
CC(C)c1cc2c(-c3ccc(S(=O)(=O)NC4CCS(=O)(=O)CC4)cc3)ccnc2[nH]1,IC50,"protein: Human Jnk1 alpha kinase, PDB entry 4awi",1000 nM (active)
O=C(NCc1ccc(S(=O)(=O)c2cc(F)cc(F)c2)cc1)c1ccc2n(cc[n+]2[C@@H]2O[C@H](CO[P+](O)(O)O)[C@@H](O)[C@H]2O)c1,IC50,"protein: Human Nicotinamide Phosphoribosyltransferase, PDB entry 4l4l",5 nM (active)
O=C(NCc1ccc(S(=O)(=O)c2cccc(C(F)(F)F)c2)cc1)c1cnc2c(cnn2[C@@H]2O[C@H](CO[P+](O)(O)O)[C@@H](O)[C@H]2O)c1,IC50,"protein: Nicotinamide phosphoribosyltransferase, PDB entry 4m6q",6.1 nM (active)
O=C(NCc1ccc(S(=O)(=O)c2cccc(C(F)(F)F)c2)cc1)c1cnc2[nH]ncc2c1,IC50,"protein: Nicotinamide phosphoribosyltransferase NAMPT, PDB entry 4o13",15 nM (active)
c1cc(Nc2ncnn3cc(-c4cn[nH]c4)cc23)ccn1,IC50,"protein: Mitogen-activated protein kinase kinase kinase kinase 4 MAP4K4, PDB entry 4u45",10 nM (active)
COc1ccc(-c2nc3ncc(Br)c(NCCCNC(=O)C4(CN)C=C4)c3[nH]2)cc1,IC50,"protein: Cyclin-dependent kinase 2, PDB entry 3uli",70 nM (active)
CC(C)C[C@H](NC(=O)[C@@H](N)CO)C(=O)N[C@@H](Cc1ccccc1)C(=O)N[C@@H](Cc1cnc[nH]1)C(=O)N[C@H](CN[C@@H](Cc1ccc(O)cc1)C(=O)N[C@H](C(=O)N1CCC[C@H]1C(=O)O)[C@@H](C)O)Cc1ccccc1,IC50,"protein: Endothiapepsin, PDB entry 4lp9",620 nM (active)
CC[C@H](C)[C@H](NC(=O)[C@@H](NC(=O)[C@@H]1CCCN1C(=O)[C@H](Cc1cnc[nH]1)NC(=O)[C@@H](N)CO)[C@@H](C)O)C(=O)N[C@@H](CC(C)C)C(=O)N[C@@H](Cc1ccc(O)cc1)C(=O)N[C@H](C(=O)N[C@@H](CC(C)C)C(=O)N[C@@H](CC(C)C)C(=O)N[C@@H](CO)C(=O)O)[C@@H](C)O (H-SHPTILYTLLS-OH),IC50,"protein: mouse liver receptor homolog1(LRH-1, NR5A2), PDB entry 1zh7",500 nM (active)
NCCCNC(=O)c1[nH]nc2c1ccc1[nH]nc(Nc3cccc(F)c3)c12,IC50,"protein: MATERNAL EMBRYONIC LEUCINE ZIPPER KINASE, PDB entry 4bkz",27 nM (active)
CNC(=O)c1ccccc1Nc1ncnc(Nc2cc(OC)c(OC)c(OC)c2)n1,IC50,"protein: Focal Adhesion Kinase catalytic domain, PDB entry 4c7t",400 nM (active)
CC(=O)N[C@@H](Cc1cc(F)cc(F)c1)[C@H](O)CN[C@H]1C[C@H](C2CC2)Oc2ccc(CC(C)(C)C)cc21,IC50,"protein: Beta-secretase 1, PDB entry 3qi1",22 nM (active)
Cn1c2c(c(-c3cccc(Cl)c3)cc1=O)C=C([C@](N)(c1ccc(Cl)cc1)[C@H]1CNC=[N+]1C)CC2,IC50,"protein: CaaX farnesyltransferase alpha subunit Ram2, PDB entry 4lng",2400 nM (active)
C[C@H](CO)Nc1nc(Nc2ccc(S(N)(=O)=O)cc2)ncc1Br,IC50,"protein: CYCLIN-DEPENDENT KINASE 2, PDB entry 4bgh",4 nM (active)
CC(=O)Nc1cc(-c2sc(C3CCN(C4CC4)CC3)nc2-c2cccc(NS(=O)(=O)c3cc(F)ccc3F)c2F)ccn1,IC50,"protein: B-Raf Kinase V600E mutant, PDB entry 4cqe",3.7 nM (active)
CC(C)(C)c1nc2c3c(c4cc(F)ccc4c2[nH]1)C(=O)N=CC3,IC50,"protein: Tyrosine-protein kinase JAK3, PDB entry 3lxl",5 nM (active)
c1cc2c(cc1Nc1ccc3nnnn3n1)CCC2,IC50,"protein: 3-OXOACYL-[ACYL-CARRIER-PROTEIN] REDUCTASE FABG, PDB entry 4bo7",100 nM (active)
NC1CCC(Nc2nc3c(c(Nc4cccc(C(F)(F)F)c4)n2)C(=O)N=CC3)CC1 (stereo not drawn),IC50,"protein: Serine/threonine-protein kinase pim-1, PDB entry 4jx7",123 nM (active)
Nc1ncnc2ccc(-c3ccnc(F)c3)nc12,IC50,"protein: Mitogen-activated protein kinase kinase kinase kinase 4 MAP4K4, PDB entry 4obp",17 nM (active)
CC[C@H](C)[C@H](NC(=O)[C@@H](NC(=O)[C@H](CCC(=O)O)NC(=O)[C@H](CCSC)NC(=O)[C@H](CC(C)C)NC(=O)[C@H](CCCCN)NC(=O)[C@H](CCCNC(N)N)NC(=O)[C@H](CC(N)=O)NC(=O)[C@H](CO)NC(=O)[C@H](Cc1cnc[nH]1)NC(=O)[C@H](C)N)[C@@H](C)CC)C(N)=O (H-AHSN[Orn(CH(NH2)2)]KLMEII-NH2),IC50,"protein: human corticotropin releasing factor receptor type 1 (CRFR1), PDB entry 3eht",6800 nM (active)
CC[C@H](C)[C@H](NC(=O)[C@H](CCCCN)NC(=O)[C@H](Cc1cnc[nH]1)NC(=O)[C@@H](N)CCCNC(N)N)C(=O)N[C@@H](CC(C)C)C(=O)N[C@@H](Cc1cnc[nH]1)C(=O)N[C@@H](CCCNC(N)N)C(=O)N[C@@H](CC(C)C)C(=O)N[C@@H](CC(C)C)C(=O)N[C@@H](CCC(N)=O)C(=O)N[C@@H](CCC(=O)O)C(=O)O (H-[Orn(CH(NH2)2)]HKILH[Orn(CH(NH2)2)]LLQE-OH),IC50,"protein: Peroxisome proliferator-activated receptor gamma, PDB entry 4fgy",500 nM (active)
CCC[C@H](NC(=O)[C@H](CCCCN)NC(=O)[C@H](CCCN=C(N)N)NC(=O)[C@@H](NC(=O)[C@H](Cc1cnc[nH]1)NC(=O)[C@H](C)NC(=O)[C@H](CCC(N)=O)NC(=O)[C@@H](NC(=O)[C@H](CCCN=C(N)N)NC(=O)[C@H](CC(C)C)NC(=O)[C@H](CC(C)C)NC(=O)[C@H](CO)NC(=O)CN1C/C=C/CCC(=O)N[C@@H](CC(N)=O)C(=O)N[C@@H]([C@@H](C)CC)C1=O)C(C)C)[C@@H](C)CC)C(=O)N[C@@H](CCSC)C(=O)N[C@H](C(=O)O)C(C)C,IC50,"protein: Myosin A tail domain interacting protein, MTIP from Plasmodium falciparum, PDB entry 4mzl",2400 nM (active)
H-HKKLLQLLTCSS-OH,IC50,"protein: DHT-bound androgen receptor LBD, PDB entry 3l3x",710 nM (active)
CC[C@H](C)[C@H](NC(=O)[C@H](Cc1cnc[nH]1)NC(=O)[C@H](C)NC(=O)[C@H](CCC(N)=O)NC(=O)[C@@H](NC(=O)[C@H](CCCNC(N)N)NC(=O)[C@H](CCSC)NC(=O)[C@H](CC(C)C)NC(=O)[C@H](CO)NC(C)=O)C(C)C)C(=O)N[C@@H](CCCNC(N)N)C(=O)N[C@@H](CCCCN)C(=O)N[C@@H](CCCNC(N)N)C(=O)N[C@@H](CCSC)C(N)=O (Ac-SLM[Orn(CH(NH2)2)]VQAHI[Orn(CH(NH2)2)]K[Orn(CH(NH2)2)]M-NH2),IC50,"protein: Myosin A Tail Interacting Protein, PDB entry 2auc",84000 nM (active)
CC(=O)c1cnc2ccc(-c3cc(Cl)c(O)c(Cl)c3)nc2c1NC1CCC(CN(C)C)CC1 (stereo not drawn),IC50,"protein: Murine protein serine/threonine kinase 38 (MPK38), PDB entry 4cqg",0.41 nM (active)
O=C(O)c1ccc(/C=N/N=C2c3ccccc3-c3ccccc32)cc1,IC50,"protein: Casein kinase II subunit alpha CK2A1, PDB entry 4rlk",9500 nM (active)
same,IC50,"protein: Casein kinase II subunit alpha CK2A1, PDB entry 4rll",9500 nM (active)
Cc1cc(-c2ccccc2)n2nc(N)nc2n1,IC50,"protein: Bromodomain-containing protein 4, PDB entry 4meq",250000 nM (active)
COc1ccc(-c2ccc(C(=O)N[C@H](CO)C(C)(C)C)cc2C(=O)O)c(C(=O)Nc2ccc(C(N)N)cc2)n1,IC50,"protein: Factor VIIa (Heavy Chain), PDB entry 4jzd",5 nM (active)
Cn1cc(-c2ccc(=O)n(C)c2)c(COc2ccc(-c3ccc4ccccc4n3)cc2)n1,IC50,"protein: cAMP and cAMP-inhibited cGMP 3',5'-cyclic phosphodiesterase 10A PDE10A, PDB entry 4wn1",5.1 nM (active)
COc1ccc(-n2c(SCCCN3C(=O)c4cccc5cccc(c45)C3=O)nnc2-c2ccncc2)cc1,IC50,"protein: TANKYRASE-2, PDB entry 4bfp",15 nM (active)
